The supplement of paper PMC10849652
The full data set covers some 8,800 targets. This sample favours those with a hit. About 0.5% of all pairs of compound and target were hits. A number with no mark means an inactive call.

Experiments:
Assay in all cases: log2 fold change, soluble protein after heating vs DMSO (PISA); higher = thermal stabilisation; K562 lysate, 10 uM; active = over 0.2 and 3.5 SD of the protein, either way, in both replicates (recomputed)
[1] = compound: C#Cc1cccc(Nc2ncnc3cc(OCCOC)c(OCCOC)cc23)c1 [erlotinib]
Outline: (§1)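 Values give the log-two fold change in thermal stability against solvent controls, from duplicates. Crude K562 extract at 1 mg/mL protein, made by dounce homogenisation in PBS pH 7.4 with 1 mM MgCl2, was treated with 10 μM compound for 30 min. After 3 min heating across 48°C-58°C, aliquots were pooled, adjusted to 0.5% NP-40 at 4°C and centrifuged at 21,000xg for 90 min. The supernatant was measured by TMTpro 16plex LC-MS/MS with channel sums equalised.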

[2] = compound: C/C(=N\NC(=O)C1=CC(=CC=C1)S(=O)(=O)N2CCOCC2)/C3=C(C=CC(=C3)Cl)O
Outline: as §1

[3] = compound: C1=CC(=CC=C1C2=NC3=C(N2)C=C(C=C3)C(=O)N)OC4=CC=C(C=C4)Cl
Outline: as §1

[4] = compound: C1=CC2=C(C=CC(=C2)/C=C\3/C(=O)NC(=NCC4=CC=CS4)S3)N=C1
Outline: as §1

[5] = compound: C1=CC2=NC=CN=C2C=C1/C=C/3\C(=O)NC(=O)S3
Outline: as §1

[6] = compound: C1=CC=C(C=C1)C2=NC(=C(N2)C3=CC=NC=C3)C4=CC(=C(C=C4)Cl)O
Outline: as §1

[7] = compound: C1=CC=C2C(=C1)C3=NNC4=CC=CC(=C43)C2=O
Outline: as §1

[8] = compound: C1CCN(C1)C(=O)NC2=CC=CC(=C2)NC3=NC=C(C(=N3)NCCC4=CN=CN4)Br
Outline: as §1

[9] = compound: C1CN(CCC1(CC2=CC=C(C=C2)Cl)N)C3=NC=NC4=C3C=CN4
Outline: as §1

[10] = compound: C1COCCN1CCN2C3=CC=CC=C3N=C2NC(=O)C4=CC(=CC=C4)[N+](=O)[O-] [IRAK-1-4 Inhibitor I]
Outline: as §1

[11] = compound: C=CC(=O)N1CCC[C@@H](n2nc(-c3ccc(Oc4ccccc4)cc3)c3c(N)ncnc32)C1 [ibrutinib]
Outline: as §1

[12] = compound: CC(=O)c1cnc2ccc(-c3cc(Cl)c(O)c(Cl)c3)nc2c1N[C@H]1CC[C@H](CN(C)C)CC1
Outline: as §1

[13] = compound: CC(C)(C)Cn1c(N)nc2ccc(-c3[nH]c(C(C)(C)C)nc3-c3ccc(F)cc3)nc21 [ralimetinib]
Outline: as §1

[14] = compound: CC(C)(O)CC(=O)NCCn1ccc2ncnc(Nc3ccc(Oc4cccc(C(F)(F)F)c4)c(Cl)c3)c21
Outline: as §1

[15] = compound: CC(C)C1=C2N=C(C=C(N2N=C1)NCC3=CC=CC=C3)NCCCCCCN
Outline: as §1

[16] = compound: CC1=C(C(CC(=O)N1)C2=CC=C(C=C2)C(F)(F)F)C(=O)NC3=C(C=C4C(=C3)C=NN4)F
Outline: as §1

[17] = compound: CC1=C(C2=C(C=C1)C(=O)C3=CC=CC=C3N2CCCN)C
Outline: as §1

[18] = compound: CC1=C(C=C(C=C1)NC(=O)C2=CC(=CC=C2)C(C)(C)C#N)NC3=CC4=C(C=C3)N=CN(C4=O)C
Outline: as §1

[19] = compound: CC1=C(C=C(C=C1)NC(=O)C2=CC(=CC=C2)N(C)C)NC(=O)C3=CC=C(C=C3)O
Outline: as §1

[20] = compound: CC1=CC=C(C=C1)SC2=C3C=C(SC3=CN=C2)C(=O)N
Outline: as §1

Chain of UniProt P00352 (P00352 whole entry, looked up): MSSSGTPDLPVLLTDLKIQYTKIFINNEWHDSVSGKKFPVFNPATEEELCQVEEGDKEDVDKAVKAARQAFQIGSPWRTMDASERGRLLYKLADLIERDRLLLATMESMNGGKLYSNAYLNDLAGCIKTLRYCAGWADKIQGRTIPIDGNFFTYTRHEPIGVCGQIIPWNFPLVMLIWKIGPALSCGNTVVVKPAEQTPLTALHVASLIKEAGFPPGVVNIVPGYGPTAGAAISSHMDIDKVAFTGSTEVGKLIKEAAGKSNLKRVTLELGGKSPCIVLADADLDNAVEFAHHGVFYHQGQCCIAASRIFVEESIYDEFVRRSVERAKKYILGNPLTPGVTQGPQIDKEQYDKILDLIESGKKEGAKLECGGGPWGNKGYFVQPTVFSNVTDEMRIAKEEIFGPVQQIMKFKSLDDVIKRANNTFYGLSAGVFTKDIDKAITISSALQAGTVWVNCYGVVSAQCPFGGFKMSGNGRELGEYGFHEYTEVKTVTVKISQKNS
Chain of UniProt Q9NWX5 (Q9NWX5 whole entry, looked up): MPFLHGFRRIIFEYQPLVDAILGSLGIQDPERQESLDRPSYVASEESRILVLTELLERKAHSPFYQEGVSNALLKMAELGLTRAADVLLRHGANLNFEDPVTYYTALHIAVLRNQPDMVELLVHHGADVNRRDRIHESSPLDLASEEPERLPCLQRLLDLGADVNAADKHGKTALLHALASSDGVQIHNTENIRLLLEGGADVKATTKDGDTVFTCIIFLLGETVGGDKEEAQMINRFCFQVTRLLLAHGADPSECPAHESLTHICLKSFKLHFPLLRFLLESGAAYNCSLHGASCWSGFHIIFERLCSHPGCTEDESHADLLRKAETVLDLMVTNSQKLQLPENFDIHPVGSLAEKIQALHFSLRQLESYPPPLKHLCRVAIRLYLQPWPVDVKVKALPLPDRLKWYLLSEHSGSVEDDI
Chain of UniProt P55265 (P55265 whole entry, looked up): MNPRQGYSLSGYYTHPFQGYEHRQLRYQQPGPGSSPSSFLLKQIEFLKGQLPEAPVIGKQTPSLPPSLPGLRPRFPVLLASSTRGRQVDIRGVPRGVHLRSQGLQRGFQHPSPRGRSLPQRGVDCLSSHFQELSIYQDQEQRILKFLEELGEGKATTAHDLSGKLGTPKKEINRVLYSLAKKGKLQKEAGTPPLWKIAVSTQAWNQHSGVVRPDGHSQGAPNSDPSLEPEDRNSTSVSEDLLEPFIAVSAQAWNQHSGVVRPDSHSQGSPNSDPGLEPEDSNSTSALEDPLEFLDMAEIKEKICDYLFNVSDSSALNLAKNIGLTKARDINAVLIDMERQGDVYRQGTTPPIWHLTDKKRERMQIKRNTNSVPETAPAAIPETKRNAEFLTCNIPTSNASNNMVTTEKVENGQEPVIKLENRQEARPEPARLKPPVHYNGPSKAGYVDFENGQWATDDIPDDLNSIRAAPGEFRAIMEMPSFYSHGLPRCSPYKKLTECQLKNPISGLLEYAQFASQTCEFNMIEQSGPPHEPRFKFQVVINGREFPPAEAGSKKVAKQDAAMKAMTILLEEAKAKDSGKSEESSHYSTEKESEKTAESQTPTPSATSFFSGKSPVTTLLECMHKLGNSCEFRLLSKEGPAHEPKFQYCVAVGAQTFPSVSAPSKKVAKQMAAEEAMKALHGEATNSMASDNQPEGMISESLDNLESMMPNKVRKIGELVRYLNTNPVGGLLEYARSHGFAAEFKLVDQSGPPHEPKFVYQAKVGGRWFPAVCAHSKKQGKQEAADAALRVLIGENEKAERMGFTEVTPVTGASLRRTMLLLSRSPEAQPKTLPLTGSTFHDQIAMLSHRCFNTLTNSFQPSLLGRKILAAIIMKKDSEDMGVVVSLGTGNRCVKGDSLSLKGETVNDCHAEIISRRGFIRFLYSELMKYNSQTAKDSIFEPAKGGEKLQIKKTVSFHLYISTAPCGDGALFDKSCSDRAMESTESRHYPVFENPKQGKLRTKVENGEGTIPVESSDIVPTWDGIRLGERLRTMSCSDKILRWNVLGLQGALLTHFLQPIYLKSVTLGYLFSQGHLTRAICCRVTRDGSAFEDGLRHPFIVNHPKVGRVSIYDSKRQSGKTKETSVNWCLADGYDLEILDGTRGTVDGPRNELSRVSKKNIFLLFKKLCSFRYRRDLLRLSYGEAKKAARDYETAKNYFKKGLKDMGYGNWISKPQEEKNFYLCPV
Chain of UniProt Q9UG63 (Q9UG63 whole entry, looked up): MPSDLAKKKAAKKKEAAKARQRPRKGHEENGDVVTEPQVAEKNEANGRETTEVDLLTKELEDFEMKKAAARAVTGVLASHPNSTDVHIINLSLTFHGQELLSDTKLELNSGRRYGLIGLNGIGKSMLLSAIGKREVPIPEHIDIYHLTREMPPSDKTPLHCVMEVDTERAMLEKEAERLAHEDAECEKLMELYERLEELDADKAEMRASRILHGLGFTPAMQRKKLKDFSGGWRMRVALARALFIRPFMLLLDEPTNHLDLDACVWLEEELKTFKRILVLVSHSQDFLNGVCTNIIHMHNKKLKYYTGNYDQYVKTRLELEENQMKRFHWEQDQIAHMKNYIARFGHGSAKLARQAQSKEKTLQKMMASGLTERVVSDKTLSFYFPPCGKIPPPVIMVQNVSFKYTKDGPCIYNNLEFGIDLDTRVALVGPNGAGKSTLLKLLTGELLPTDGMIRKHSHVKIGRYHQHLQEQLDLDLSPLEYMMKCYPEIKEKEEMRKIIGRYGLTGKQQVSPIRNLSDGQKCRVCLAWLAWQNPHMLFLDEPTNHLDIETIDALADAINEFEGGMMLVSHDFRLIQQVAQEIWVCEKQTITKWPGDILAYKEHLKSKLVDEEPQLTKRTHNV
Chain of UniProt Q5T5U3 (Q5T5U3 whole entry, looked up): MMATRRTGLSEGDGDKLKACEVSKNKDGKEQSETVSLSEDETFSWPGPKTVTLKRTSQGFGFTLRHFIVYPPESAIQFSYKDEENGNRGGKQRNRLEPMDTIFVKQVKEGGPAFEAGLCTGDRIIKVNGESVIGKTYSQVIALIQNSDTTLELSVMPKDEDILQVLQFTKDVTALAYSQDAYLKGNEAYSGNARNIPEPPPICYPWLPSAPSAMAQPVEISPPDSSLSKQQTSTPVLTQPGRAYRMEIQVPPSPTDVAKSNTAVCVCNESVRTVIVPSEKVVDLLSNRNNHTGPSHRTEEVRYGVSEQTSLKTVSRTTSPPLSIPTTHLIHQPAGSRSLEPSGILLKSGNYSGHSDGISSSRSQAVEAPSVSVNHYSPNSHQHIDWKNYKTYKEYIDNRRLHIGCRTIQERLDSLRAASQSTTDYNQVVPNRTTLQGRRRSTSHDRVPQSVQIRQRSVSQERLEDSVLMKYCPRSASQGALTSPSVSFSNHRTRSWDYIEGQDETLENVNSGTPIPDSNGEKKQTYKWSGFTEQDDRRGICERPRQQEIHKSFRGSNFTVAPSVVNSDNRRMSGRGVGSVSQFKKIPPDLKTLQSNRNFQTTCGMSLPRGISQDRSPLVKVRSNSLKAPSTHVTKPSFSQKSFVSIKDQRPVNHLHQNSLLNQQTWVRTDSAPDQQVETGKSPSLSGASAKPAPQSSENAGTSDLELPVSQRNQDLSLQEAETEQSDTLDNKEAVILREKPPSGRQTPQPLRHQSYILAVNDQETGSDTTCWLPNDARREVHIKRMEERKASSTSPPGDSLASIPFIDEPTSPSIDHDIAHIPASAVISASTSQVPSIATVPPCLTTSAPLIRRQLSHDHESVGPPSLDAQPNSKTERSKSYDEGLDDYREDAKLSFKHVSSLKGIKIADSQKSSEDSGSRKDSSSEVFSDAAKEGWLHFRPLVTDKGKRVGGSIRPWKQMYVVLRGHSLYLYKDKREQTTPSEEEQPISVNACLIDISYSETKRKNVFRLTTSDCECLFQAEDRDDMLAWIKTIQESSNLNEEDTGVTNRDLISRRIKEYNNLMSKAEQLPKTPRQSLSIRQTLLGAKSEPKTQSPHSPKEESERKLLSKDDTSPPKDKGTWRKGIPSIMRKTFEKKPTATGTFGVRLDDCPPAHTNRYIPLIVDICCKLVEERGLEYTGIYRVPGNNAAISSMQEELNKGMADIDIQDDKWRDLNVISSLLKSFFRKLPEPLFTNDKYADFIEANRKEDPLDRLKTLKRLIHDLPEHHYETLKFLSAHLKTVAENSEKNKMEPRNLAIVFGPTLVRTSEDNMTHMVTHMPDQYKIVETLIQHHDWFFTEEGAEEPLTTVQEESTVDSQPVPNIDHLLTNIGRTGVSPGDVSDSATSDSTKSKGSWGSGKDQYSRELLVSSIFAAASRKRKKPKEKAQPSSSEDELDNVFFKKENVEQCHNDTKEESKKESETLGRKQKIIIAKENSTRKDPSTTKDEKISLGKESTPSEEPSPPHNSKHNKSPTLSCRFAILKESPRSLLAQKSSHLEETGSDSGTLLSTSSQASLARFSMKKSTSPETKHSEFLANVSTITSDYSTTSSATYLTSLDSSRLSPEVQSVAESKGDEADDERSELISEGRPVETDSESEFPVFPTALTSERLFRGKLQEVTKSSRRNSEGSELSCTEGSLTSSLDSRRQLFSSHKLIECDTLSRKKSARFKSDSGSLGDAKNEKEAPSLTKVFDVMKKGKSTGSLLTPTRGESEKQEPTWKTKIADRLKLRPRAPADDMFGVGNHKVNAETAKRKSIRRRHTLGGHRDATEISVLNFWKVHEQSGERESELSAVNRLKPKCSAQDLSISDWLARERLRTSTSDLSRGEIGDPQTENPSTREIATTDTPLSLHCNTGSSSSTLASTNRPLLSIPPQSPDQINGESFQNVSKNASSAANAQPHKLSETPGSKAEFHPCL

Target	log2 fold change [1]	log2 fold change [2]	log2 fold change [3]	log2 fold change [4]	log2 fold change [5]	log2 fold change [6]	log2 fold change [7]	log2 fold change [8]	log2 fold change [9]	log2 fold change [10]	log2 fold change [11]	log2 fold change [12]	log2 fold change [13]	log2 fold change [14]	log2 fold change [15]	log2 fold change [16]	log2 fold change [17]	log2 fold change [18]	log2 fold change [19]	log2 fold change [20]
ABCF2 isoform 2 (UniProt Q9UG63)	0.046	-0.029	-0.049	-0.025	0.01	0.018	-0.042	0.049	0.016	-0.047	-0.012	0.013	0.059	0.003	0.01	0.007	-0.008	-0.013	0.021	0.012
ASB6 (UniProt Q9NWX5)	0.038	-0.311	0.04	-0.094	-0.005	0.06	0.092	-0.053	0.327	0.002	-0.04	-0.087	0.027	-0.013	0.001	-0.13	-0.007	0.055	-0.052	0.01
ADAR isoform 4 (UniProt P55265)	-0.029	-0.114	-0.06	-0.031	0.002	0.001	-0.029	0.002	-0.017	0	0.152	-0.025	0.029	-0.019	-0.03	0.018	0.016	-0.002	0.015	-0.021
ARFGAP1 (UniProt Q8N6T3)	-0.028	-0.209	-0.025	0.005	0.029	-0.039	-0.025	-0.018	0.002	0.038	-0.118	0.06	-0.018	-0.203	0.019	0.408	0.136	-0.062	0.061	-0.045
ALDH1A1 (UniProt P00352)	-0.048	0.044	-0.054	0.048	0.008	-0.033	0.132	0.027	0.012	-0.029	0.092	0.019	0.037	0.037	-0.029	0	0.26 (active)	-0.005	0.028	0.011
AKT2 (UniProt P31751)	-0.011	0.082	-0.013	-0.005	-0.022	-0.025	0.009	-0.014	-0.017	-0.045	-0.016	0.006	0.026	0.006	-0.006	0.011	0.007	0.005	-0.004	-0.044
AGPS (UniProt O00116)	0.033	-0.086	-0.014	0.037	0.019	-0.039	-0.082	-0.034	0.015	0.023	0.01	-0.004	-0.013	-0.07	-0.065	0.012	0.025	-0.177	-0.005	-0.02
ARHGAP21 (UniProt Q5T5U3)	-0.013	-0.182	-0.025	-0.098	-0.214	-0.018	-0.137	-0.118	-0.018	0.056	0.016	0.047	0.017	-0.047	0.022	0.077	-0.053	0.062	0.052	-0.015
